Our source for the z-score and composite z-score values is PubChem BioAssay.

Structures are written as SMILES. Calls of active or inactive are those of the source.

Assay [1] can be described thus: optical density shifts of acrAB sulA E. coli – strain DRC41, OD650, 48 h, E. coli filamentation inducer project, primary screen (AID 1152).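 Note: E. coli MC1000 strain DRC41 lacking acrAB efflux pump and sulA.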 The following applies: higher = more signal, called active from +8 up or from −8 down.
Assay [2] is described as follows: probe aLefty1 binding on compound microarray – biochemical, small-molecule microarray, 635/667 nm fluorescence, primary screen (AID 1153).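 Note: score merges spot fluorescence with signal-to-noise ratio from the scanned slide images.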 The note with it: higher = more signal.
Assay [3] can be described thus: plasmodial surface anion channel blockers, osmotic lysis – cell-based, P. falciparum Indochina, OD700, 1 h, primary screen (AID 1154). The note with it: P. falciparum Indochina infected RBC osmotic lysis, higher = more signal, called active from +8 up or from −8 down.
Assay [4] in a line: plasmodial surface anion channel blockers, osmotic lysis – cell-based, P. falciparum Indochina, OD700, 2 h, primary screen (AID 1155).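 Note: lysis reports solute entry through the parasite surface anion channel PSAC.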 The following applies: P. falciparum Indochina infected erythrocytes, higher = more signal, called active from +8 up or from −8 down.
Assay [5] can be described thus: changes in parasitized red cell lysis, either direction – P. falciparum Indochina, OD700, 3 h, PSAC antagonist project, primary screen (AID 1156). The following applies: P. falciparum-infected erythrocytes, osmotic lysis, higher = more signal, called active from +8 up or from −8 down.
A short description of assay [6]: plasmodial surface anion channel blockers, osmotic lysis – cell-based, P. falciparum Indochina, OD700, 18 h, primary screen (AID 1157). The note with it: P. falciparum Indochina infected erythrocytes, osmotic lysis OD700, 18 h; higher = more signal, called active from +8 up or from −8 down.
Assay [7] can be described thus: S6 kinase pathway phospho-S6 level changes – cell-based, A549, cytoblot, luminescence, serum-stimulated, primary screen (AID 1158).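 Note: serum-stimulated A549 lung adenocarcinoma cells; signal is phosphorylated S6 detected by cytoblot immunostaining with HRP secondary.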 The note with it: 5 h, higher = more signal.
For assay [8], the target named is NADPH oxidase 2 (Homo sapiens) (UniProt P04839). Put plainly: compounds shifting NOX2 Amplex Red fluorescence – cell-based, HEK293-NOX2, PMA-stimulated, NOX inhibitor project, primary screen (AID 1159). Note: test concentration not given here. The following applies: 45 min, higher = more signal, called active from +8 up or from −8 down.
The target of assay [9] is NADPH oxidase 4 (Homo sapiens) (UniProt Q9NPH5). Put plainly: compounds shifting NOX4 Amplex Red fluorescence – cell-based, HEK293-NOX4, tetracycline-induced, NOX inhibitor project, primary screen (AID 1160). The note with it: HEK293-NOX4, Amplex Red H2O2 fluorescence, 45 min; higher = more signal, called active from +8 up or from −8 down.
In assay [10] the target is NADPH oxidase 5 (Homo sapiens) (UniProt Q96PH1). Briefly: compounds shifting NOX5 Amplex Red fluorescence – cell-based, HEK293-NOX5, NOX inhibitor project, primary screen (AID 1161). The note with it: HEK293-NOX5, ionomycin, 45 min, higher = more signal.
Assay [11] is described as follows: compound effects on lung adenocarcinoma cell viability – A549, calcein-AM fluorescence, 48 h, basal, profiling panel (AID 1162). Note: test concentration not given here. The following applies: higher = more signal.
Assay [12] can be described thus: compound effects on differentiated 3T3-L1 adipocyte viability – cell-based, 3T3-L1 adipocytes, calcein-AM fluorescence, 48 h, basal, profiling panel (AID 1163). Note: test concentration not given here. The note with it: 3T3-L1 adipocytes viability, higher = more signal.
The nature of assay [13]: compound effects on hepatocellular carcinoma cell viability – HepG2, calcein-AM fluorescence, 48 h, basal, profiling panel (AID 1164). Note: test concentration not given here. The note with it: higher = more signal.
The nature of assay [14]: compound effects on multiple myeloma cell viability – MM1S, calcein-AM fluorescence, 48 h, basal, profiling panel (AID 1165).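 Note: viability of MM1S multiple myeloma cells under basal unstimulated conditions; test concentration not given here.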 The following applies: higher = more signal.
Assay [15] can be described thus: calcein-AM signal in unstimulated myeloma cells – cell-based, calcein-AM fluorescence, 48 h, PK04 Diversity Set, profiling panel (AID 1166).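 Note: cells grown under basal conditions without added stimulus; test concentration not given here.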 The following applies: RPMI8226 myeloma viability, higher = more signal.
Assay [16] in a line: JC-1 mitochondrial signal, unstimulated HepG2 cells – cell-based, JC-1 fluorescence, 24 h, 100 nL compound, profiling panel (AID 1167). Note: test concentration not given here. The note with it: HepG2 mitochondrial potential, higher = more signal.
Assay [17] in a line: JC-1 mitochondrial signal, unstimulated adipocytes – cell-based, JC-1 fluorescence, 3T3-L1 adipocytes, 24 h, 100 nL compound, profiling panel (AID 1168). Note: test concentration not given here. The note with it: JC-1 mitochondrial fluorescence, higher = more signal, called active from +8 up or from −8 down.
Assay [18] is described as follows: JC-1 mitochondrial signal, unstimulated myeloma cells – cell-based, JC-1 fluorescence, RPMI8226, 24 h, 100 nL compound, profiling panel (AID 1169). Note: test concentration not given here. The following applies: JC-1 mitochondrial potential fluorescence, higher = more signal.
Assay [19] in a line: JC-1 mitochondrial signal, unstimulated MM1S myeloma – cell-based, JC-1 fluorescence, 24 h, 100 nL compound, profiling panel (AID 1170). Note: test concentration not given here. The following applies: MM1S mitochondrial potential, higher = more signal.
Assay [20] is described as follows: resazurin metabolic signal in A549 cells – cell-based, resazurin fluorescence, 24 h, PK04 Diversity Set, profiling panel (AID 1171). Note: test concentration not given here. The note with it: A549 viability, higher = more signal, called active from +8 up or from −8 down. For orientation: The colour change of resazurin is a common sign of viable cells or microbes.

NADPH oxidase 5 (Homo sapiens), sequence (Q96PH1 whole entry, looked up): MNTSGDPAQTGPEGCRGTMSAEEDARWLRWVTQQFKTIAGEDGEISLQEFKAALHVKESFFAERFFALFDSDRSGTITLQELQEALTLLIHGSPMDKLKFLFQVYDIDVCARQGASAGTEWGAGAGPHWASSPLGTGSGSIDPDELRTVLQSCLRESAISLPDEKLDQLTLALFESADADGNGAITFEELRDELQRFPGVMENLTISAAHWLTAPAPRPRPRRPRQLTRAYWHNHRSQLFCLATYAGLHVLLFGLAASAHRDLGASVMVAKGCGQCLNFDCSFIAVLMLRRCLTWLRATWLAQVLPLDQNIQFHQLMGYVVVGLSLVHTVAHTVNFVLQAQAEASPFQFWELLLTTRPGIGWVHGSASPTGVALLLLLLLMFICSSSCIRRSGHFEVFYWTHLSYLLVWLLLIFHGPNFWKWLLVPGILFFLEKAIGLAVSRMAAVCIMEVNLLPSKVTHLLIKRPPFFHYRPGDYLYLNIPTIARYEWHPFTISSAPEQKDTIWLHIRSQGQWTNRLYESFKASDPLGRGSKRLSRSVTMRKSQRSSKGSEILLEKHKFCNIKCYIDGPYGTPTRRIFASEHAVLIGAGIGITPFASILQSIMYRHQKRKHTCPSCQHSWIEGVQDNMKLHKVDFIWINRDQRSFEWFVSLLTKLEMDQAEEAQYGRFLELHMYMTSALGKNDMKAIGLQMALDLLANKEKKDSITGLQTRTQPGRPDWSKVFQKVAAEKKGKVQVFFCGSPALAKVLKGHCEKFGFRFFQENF
NADPH oxidase 4 (Homo sapiens), sequence (Q9NPH5 whole entry, looked up): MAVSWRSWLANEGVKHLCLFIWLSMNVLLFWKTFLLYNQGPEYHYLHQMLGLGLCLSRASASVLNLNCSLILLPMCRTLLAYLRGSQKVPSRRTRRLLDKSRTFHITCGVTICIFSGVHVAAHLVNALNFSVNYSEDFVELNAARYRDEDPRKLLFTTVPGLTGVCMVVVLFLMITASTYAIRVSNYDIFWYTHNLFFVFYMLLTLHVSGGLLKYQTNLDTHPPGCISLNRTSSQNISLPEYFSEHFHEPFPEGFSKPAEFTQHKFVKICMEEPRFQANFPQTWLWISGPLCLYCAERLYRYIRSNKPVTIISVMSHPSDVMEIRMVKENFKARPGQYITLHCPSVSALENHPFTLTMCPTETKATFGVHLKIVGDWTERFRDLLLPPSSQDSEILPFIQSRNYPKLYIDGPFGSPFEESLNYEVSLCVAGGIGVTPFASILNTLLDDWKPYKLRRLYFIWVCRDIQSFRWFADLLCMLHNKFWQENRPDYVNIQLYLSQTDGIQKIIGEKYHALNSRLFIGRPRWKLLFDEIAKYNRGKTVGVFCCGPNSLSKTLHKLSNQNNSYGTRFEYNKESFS
NADPH oxidase 2 (Homo sapiens), sequence (P04839 whole entry, looked up): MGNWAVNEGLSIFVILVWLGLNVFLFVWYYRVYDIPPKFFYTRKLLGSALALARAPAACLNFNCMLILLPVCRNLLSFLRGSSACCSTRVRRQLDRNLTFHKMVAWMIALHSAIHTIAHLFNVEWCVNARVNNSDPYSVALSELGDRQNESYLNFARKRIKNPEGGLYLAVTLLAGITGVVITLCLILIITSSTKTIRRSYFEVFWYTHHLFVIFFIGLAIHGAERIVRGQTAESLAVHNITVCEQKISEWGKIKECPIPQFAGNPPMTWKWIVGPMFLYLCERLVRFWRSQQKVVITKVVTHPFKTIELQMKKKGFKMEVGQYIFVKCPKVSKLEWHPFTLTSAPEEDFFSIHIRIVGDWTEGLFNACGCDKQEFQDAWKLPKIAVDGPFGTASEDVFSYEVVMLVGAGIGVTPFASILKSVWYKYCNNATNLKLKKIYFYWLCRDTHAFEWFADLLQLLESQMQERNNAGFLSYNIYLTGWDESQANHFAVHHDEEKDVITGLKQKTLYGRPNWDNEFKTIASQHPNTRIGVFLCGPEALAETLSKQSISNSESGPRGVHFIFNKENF

Regarding `C=C(COC)/C(=C/C[C@@H](OC(=O)c1ccncc1)c1ccc(OCCO)cc1)c1cnc2ccccc2c1`, the z-score was 0.634 (inactive) in assay [1]; 23.1 (active) in assay [3]; 5.56 (inactive) in [4]; 1.59 (inactive) in [5]; 1.19 (inactive) in assay [6]; -0.0567 in assay [7]. Also, the z-score in [8] is -1.17 (inactive); in assay [9], -0.596 (inactive); in [10] it was -1.84; in assay [11], 0.101; in assay [12], 1.48; in assay [13], -0.0465. The z-score in assay [14] was -0.289; in assay [15], -0.594; in assay [16], 1.86; in assay [17] it was -0.892 (inactive); in assay [18], 0.674; in assay [19], 0.464. In addition, in assay [20], the z-score is 0.549 (inactive). Moreover, the composite z-score in assay [2] is 0.497.

As to `Cc1ccc(S[C@]2(C(=O)NCC(F)(F)F)CC(=O)N(Cc3ccccc3)[C@@H]2c2ccc(CO)cc2)cc1`, the z-score in assay [1] is -0.009 (inactive); in assay [3] it was 1.6 (inactive); in assay [4], -0.821 (inactive); in assay [5], 1.56 (inactive); in [6], -1.73 (inactive); in assay [7], 1.98. Moreover, the z-score in [8] is -0.599 (inactive); in assay [9] it was 0.488 (inactive); in [10] it was -1.68; in assay [11], 0.149; in assay [12], 0.787; in [13], -0.479. In addition, the z-score is 0.0646 in [14]; -1.28 in assay [15]; 0.0177 in [16]; -0.291 (inactive) in assay [17]; 0.871 in [18]; -0.686 in assay [19]. Also, the z-score in [20] was 0.42 (inactive). The composite z-score in [2] came out at 0.0413.

In the case of `C=CCN1C(=O)[C@@]2(O[C@@H](CCO)[C@H]([Si](C)(C)c3ccc(OC)cc3)[C@H]2C)c2cc(N3C(=O)c4ccccc4Oc4ccccc43)ccc21`, the z-score is 1.88 (inactive) in assay [1]; 24.4 (active) in [3]; 8.39 (active) in assay [4]; 0.332 (inactive) in [5]; 2.07 (inactive) in assay [6]; 0.502 in [7]. The z-score in assay [8] was -0.946 (inactive); in assay [9], 0.757 (inactive); in assay [10], -0.54; in assay [11], -3.02; in assay [12], -0.428; in [13], -4.76. For the same compound, the z-score in assay [14] is -2.94; in assay [15], -4.12; in [16], -2.97; in [17] it was 1.07 (inactive); in assay [18] it was -1.1; in [19] it was -2.33. Further, the z-score in assay [20] was -4.55 (inactive). This compound also had a composite z-score in [2] of -0.147.

Turning to `CCOC(=O)C[C@H]1[C@H](OC(=O)c2ccccc2-c2ccccc2)[C@@H](NC(=O)CC(C)C)c2cc(OCCCO)ccc2N1C(=O)c1ccc2ccccc2n1`, the z-score in assay [1] is -0.518 (inactive); in assay [3] it was 11.9 (active); in [4], 1.64 (inactive); in [5] it was -0.0722 (inactive); in [6], 0.598 (inactive); in assay [7], -0.577. Also, the z-score in [8] is -0.274 (inactive); in assay [9], 1.15 (inactive); in assay [10] it was 1.51; in assay [11], 0.375; in [12], 0.556; in assay [13], 0.2. Also, the z-score in [14] is -1.32; in assay [15], -2.05; in assay [16] it was 0.851; in assay [17], -0.0831 (inactive); in [18], -0.537; in assay [19], 0.32. Moreover, the z-score in assay [20] is -0.109 (inactive). For the same compound, the composite z-score in [2] was -0.192.

For `C=CC[C@@]1(C(=O)O)N=C(c2ccc(OCCCO)cc2)O[C@@H]1c1ccccc1`, the z-score was 0.938 (inactive) in assay [1]; 11.5 (active) in assay [3]; 0.526 (inactive) in assay [4]; 0.208 (inactive) in assay [5]; 0.568 (inactive) in assay [6]; 0.0003 in [7]. Also, the z-score in assay [8] is 0.0822 (inactive); in [9], 1.25 (inactive); in assay [10], 0.448; in [11], 0.819; in [12], -0.563; in assay [13], 1.59. Also, the z-score in assay [14] is 0.576; in assay [15], -0.252; in [16], 0.89; in assay [17], 0.995 (inactive); in assay [18], -0.462; in assay [19], -0.341. In addition, the z-score in [20] was 0.353 (inactive). Further, the composite z-score in [2] is -0.146.

As for `CC(C)C[C@@H]1NC(=O)[C@H]2C[C@@H](C(=O)NCCCCCC[N+](C)(C)C)[C@@H](c3cccc(OCCO)c3)N2C1=O`, the z-score in assay [1] was 0.898 (inactive); in assay [3], 6.18 (inactive); in assay [4] it was 0.596 (inactive); in assay [5], 0.853 (inactive); in [6] it was 0.251 (inactive); in assay [7], -0.214. The z-score in assay [8] was 1.67 (inactive); in assay [9], 0.95 (inactive); in assay [10], 1.3; in assay [11], -0.53; in [12], 0.282; in assay [13] it was 0.0659. The z-score in [14] is -0.804; in assay [15] it was -0.0361; in assay [16] it was -0.474; in [17], 0.0908 (inactive); in assay [18], -0.271; in assay [19], -0.34. The z-score in [20] was 1.24 (inactive). In [2], this compound came in with a composite z-score of -0.64.

In the case of `CN(C)CCCN1C(=O)[C@@]2(c3ccc([N+](=O)[O-])cc3)CC(=O)N(CC34CC5CC(CC(C5)C3)C4)[C@@H]2c2ccc(CO)cc21`, the z-score was 0.388 (inactive) in [1]; 2.1 (inactive) in assay [3]; -0.451 (inactive) in [4]; 1.27 (inactive) in [5]; -0.405 (inactive) in assay [6]; 0.299 in assay [7]. Besides, the z-score in assay [8] was -2.29 (inactive); in assay [9], -0.0839 (inactive); in assay [10], 1.56; in assay [11], 2.86; in [12], 0.338; in [13] it was 0.28. Besides, the z-score in [14] is -0.18; in assay [15], 0.621; in [16], 0.474; in [17], 1.38 (inactive); in assay [18], -0.0069; in [19], 0.41. In assay [20], the z-score was -0.928 (inactive). The same compound showed a composite z-score in assay [2] of -0.0662.

For the compound `CCOC(=O)C1=CC[C@@H](c2ccc([N+](=O)[O-])cc2)N(S(=O)(=O)c2ccc(C)cc2)[C@H]1c1ccccc1`, the z-score was -0.785 (inactive) in [1]; 2.13 (inactive) in assay [3]; 1.6 (inactive) in [4]; 0.106 (inactive) in assay [5]; 0.903 (inactive) in assay [6]; -0.543 in assay [7]. Also, the z-score in assay [8] is 1.46 (inactive); in [9], 1.1 (inactive); in assay [10] it was 1.43; in assay [11], -0.143; in assay [12] it was -0.786; in assay [13], 0.239. Besides, the z-score is -0.767 in [14]; -0.281 in assay [15]; 2.35 in assay [16]; -0.233 (inactive) in assay [17]; 1.21 in assay [18]; -1.25 in assay [19]. In addition, in [20], the z-score was 0.807 (inactive). In addition, the composite z-score in assay [2] is 0.206.

Regarding `CON(C)C(=O)C=C1C[C@@H](c2cccc(Cl)c2)O[C@@H](c2cccc(Cl)c2)O1`, the z-score in assay [1] is -0.511 (inactive); in [3], 9.13 (active); in assay [4], 2.17 (inactive); in assay [5], -1.24 (inactive); in assay [6], 1.47 (inactive); in assay [7], 0.178. Further, the z-score in assay [8] was -0.0563 (inactive); in assay [9] it was -0.986 (inactive); in assay [10], 0.0304; in [11] it was -1.5; in assay [12] it was 0.559; in assay [13], -2.18. In addition, the z-score in assay [14] was -2.44; in [15], -4.18; in [16], 3.67; in assay [17], 0.748 (inactive); in assay [18], -1.09; in assay [19] it was -1.16. Also, the z-score in [20] was 2.23 (inactive). This compound came in with a composite z-score in [2] of -0.0035.
